“And” between values parts separate entries of the source, which are not always exact repeats. Identical values can stand only once. About 22,000 (6.9%) of roughly 320,000 compounds were called active. About 27% were inconclusive and are not listed. Calls follow the shape of the dose curve; as a rule, active = well fitted inhibition curve with a large enough effect; inconclusive = small, poorly fitted or top-dose-only effect, or another doubt; inactive = no such curve, though single readings can be large or run the other way. For the sample, actives were picked, then their nearest neighbours and some compounds at random.
Assay: Primary qHTS for delayed death inhibitors of the malarial parasite plastid, 96 hour incubation
Conditions: P. falciparum luciferase reporter growth; series mostly up to 28.7 µM; activity change, negative = inhibition: at the top concentration
Summary of the method: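 Compounds incubated with erythrocytes infected by luciferase-expressing P. falciparum (2% hematocrit, 0.05% parasitemia final) for 96 hours, 37 C in 5% CO2. Growth inhibition scored as decreased luciferase luminescence.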
% is scaled to controls: 0 for no effect and ±100 for the full control effect; potency is read from the fitted curve at half-maximal effect.

Structure (SMILES)	activity change, negative = inhibition	Potency
CS(=O)(=O)N(CC(=O)N1CCCC1)Cc1ccccc1	11.3% (inactive)	
Oc1ccc(Br)cc1/C=N/Nc1ccccn1	-4.24% (inactive)	
COc1ccc2cc(C(=O)C3CCCN(C(=O)c4sc(C)nc4C)C3)ccc2c1 (stereo not drawn)		13.1 µM (active)
O=C(NCCCn1ccnc1)c1ccccc1F	-19.5% (inactive)	
CCCCc1nc2cc(C(=O)NCCc3cnn(C)c3)ccc2o1		7.38 µM (active)
O=C(c1cc2nc(-c3ccccc3)cc(-c3ccccc3)n2n1)N1CCC2(CC1)OCCO2	-23.6% (inactive)	
COCCCn1c(SCC(=O)Nc2oc(C)c3c(C)n[nH]c(=O)c23)nc2sc3c(c2c1=O)CCC3	-3.96% (inactive)	
CCOC(=O)c1c(-c2ccccc2)csc1NC(=S)NC(=O)c1ccccc1	38.7% (inactive)	
Cc1ccc2occ(/C=N/NC(=O)c3ccccc3C)c(=O)c2c1		11.7 µM (active)
CC(OC(=O)CNC(=O)c1ccc(Cl)c([N+](=O)[O-])c1)C(=O)NCc1ccco1 (stereo not drawn)	7.29% (inactive)	
Cc1ccc(-c2ccc(=O)n(Cc3ccc(F)cc3Cl)n2)cc1	1.04% (inactive)	
CCOC(=O)C1(S(=O)(=O)c2ccccc2)CCN(Cc2ccccc2)CC1	-0.502% (inactive)	
CC(=O)NN1C(=O)c2ccccc2NC1c1ccccc1 (stereo not drawn)	-3.77% (inactive)	
Cc1ccccc1CSCCNC(=O)c1ccc(Cl)c(S(=O)(=O)N2CCOCC2)c1		13.1 µM (active)
COc1ccc(N2CC(NS(=O)(=O)c3ccc4ccccc4c3)CC2=O)cc1 (stereo not drawn)	31.1% (inactive)	
O=S(=O)(c1ccc(Br)cc1)N1CCC(c2nc3ccccc3[nH]2)CC1	36.7% (inactive)	
O=C(CCCN1C(=O)/C(=C\c2ccccc2)SC1=S)Nc1ccccc1O	-24.2% (inactive)	
CN(Cc1ccccc1)C(=O)c1ccc(NC2=NC3CS(=O)(=O)CC3S2)cc1 (stereo not drawn)	5.53% (inactive)	
COc1ccc(C(=O)OCC(=O)Nc2cccc(C(C)=O)c2)cc1OC	-16.6% (inactive)	
CC1CCN(C(=O)/C(=C\c2ccccc2F)NC(=O)c2ccccc2)CC1	27.9% (inactive)	
CCCCn1c(-c2cccc(C)c2)nc2cc3[nH]c(=O)c(C(C)C)nc3cc21		4.15 µM (active)
CCCCC(=O)Nc1ccc(C(=O)Nc2cc(C(F)(F)F)ccc2Cl)cc1	-15.4% (inactive)	
CCOc1cccc(NC(=O)C2CCCN(S(=O)(=O)c3ccc(OC)cc3)C2)c1 (stereo not drawn)	2.89% (inactive)	
O=C(NCCCN1CCN(Cc2ccccc2)CC1)C1CCN(S(=O)(=O)N2CCCC2)CC1	-16% (inactive)	
CCC(=O)Nc1nnc(S(=O)(=O)N2CCCc3ccccc32)s1	0.177% (inactive)	

Structure (SMILES)	activity change, negative = inhibition	Potency
CCC(=O)Oc1cccc(C(=O)Nc2ccc(-c3nnc(-c4ccco4)o3)cc2)c1		10.4 µM (active)
Cc1cccc(N(Cc2ccccc2)C(=O)c2ccccc2F)c1	-24.8% (inactive)	
NC(N)=Nc1nc(-c2ccccc2)c2cc(Cl)ccc2n1	51.4% (inactive)	
CC(=O)N1CCC(N(C(=O)Nc2ccc(Cl)cc2)C(C)C)CC1	-2.03% (inactive)	
CCN1CCC2(CCN(Cc3cn[nH]c3-c3ccc(OC)c(F)c3)C2)C1 (stereo not drawn)		10.4 µM (active)
CC(=O)c1ccc(NC(=O)Cn2c(=O)oc3ccccc32)cc1	0.355% (inactive)	
Cc1ccc(S(=O)(=O)NCc2nc3ccccc3c(=O)n2N)cc1	19% (inactive)	
COc1ccccc1C(=O)NC(CCSC)C(=O)NNC(=O)c1ccccc1C (stereo not drawn)	8.05% (inactive)	
Cc1ccc(S(=O)(=O)N2CCOCC2)cc1NC(=O)COC(=O)c1cnccn1	29.9% (inactive)	
O=C(CCCN1C(=O)C2C3C=CC(C3)C2C1=O)N1CCN(c2ccccc2)CC1 (stereo not drawn)	-1.15% (inactive)	
Cc1ccc(/C=N/NC(=S)Nc2cccc(S(=O)(=O)N(C)C)c2)o1		6.57 µM (active)
O=C(CSC1=NS(=O)(=O)c2cc(F)ccc2N1)Nc1ccccc1F	60.3% (inactive)	
C=CCNC(=O)c1ccccc1SCc1c(C)noc1C	27.8% (inactive)	
CCN(CC)S(=O)(=O)c1cc(C(=O)Nc2cc(S(=O)(=O)N3CCOCC3)ccc2N2CCCC2)ccc1F		2.62 µM (active)
COc1ccccc1CNS(=O)(=O)c1c(C)[nH]c(C)c1C(=O)N1CCCCC1	12.7% (inactive)	
Cc1ccc(-n2c(SCC(=O)NCCC3=CCCCC3)nc3n[nH]c(C)c3c2=N)cc1Cl	-13.5% (inactive)	
Cc1ccc(C(=O)NCC(=O)OCC(=O)NC2CCCCCCC2)cc1	30.3% (inactive)	
CC1=NN(C(=O)CCCc2ccccc2)C(O)(C(F)(F)F)C1 (stereo not drawn)	-30.7% (inactive)	
c1ccc2c(c1)CCc1snnc1-2	-21.5% (inactive)	
COc1ccc2oc(=O)c(C(=O)NCc3ccccn3)cc2c1	54.7% (inactive)	
Cc1[nH]c2ccccc2c1C(=O)CSCC(=O)O	-26.8% (inactive)	
Cn1c(=O)c2sccc2n(Cc2ccc(Br)cc2)c1=O	161% (inactive)	
Cc1nn(-c2ccccc2)c(C)c1NC(=O)COc1ccc(Cl)cc1Cl	8.25% (inactive)	
COc1ccc(-c2nc(CS(=O)CC(=O)NCc3ccccn3)c(C)o2)cc1 (stereo not drawn)		11.7 µM (active)
O=C(Cc1cccs1)Nc1cccc(-c2nc3ccccc3[nH]2)c1	-7.98% (inactive)	

Structure (SMILES)	activity change, negative = inhibition	Potency
O=S(=O)(c1ccc(SCc2ccc(Br)cc2)nc1)N1CCOCC1	-31.3% (inactive)	
COc1ccc(-c2nnc(NC(=O)CS(=O)(=O)c3ccc(Cl)cc3)o2)c(OC)c1		8.28 µM (active)
CNC(=O)N1c2ccccc2C=Cc2ccccc21	-13.3% (inactive)	
C=CCNC(=S)N1CCc2[nH]c3ccccc3c2C1	4.36% (inactive)	
Cc1cccc(N(C(=O)c2csnn2)C(C(=O)NCc2ccccc2)c2ccncc2)c1 (stereo not drawn)	-0.692% (inactive)	
COc1cccc(-c2cc(C(=O)N3CCN(c4ccccc4OC)CC3)no2)c1	218% (inactive)	
COc1ccc(C[C@H](C(=O)O)N2C(=O)c3ccc(C(=O)O)cc3C2=O)cc1	-1.42% (inactive)	
COc1ccc(CN2CCCC(C(=O)c3ccc(Cl)cc3)C2)cc1Cn1cncn1 (stereo not drawn)		10.4 µM (active)
CN(C(=O)CSc1nnnn1-c1ccccc1)C1CCCCC1	1.42% [at 5.75 µM] (inactive)	
CCOC(=O)Cc1csc(NC(=O)CSc2nc(C)cc(=O)[nH]2)n1	4.63% (inactive)	
Cc1[nH]nc(-c2ccc(OCc3cnn(-c4ccccc4)c3)cc2O)c1Oc1ccc(Cl)cc1		13.1 µM (active)
CCOCCCN(C)C1CCN(C(=O)c2oc3ccccc3c2NC(=O)COc2cccc(C)c2)CC1		13.1 µM (active)
C[n+]1ccc(C(=O)NCc2ccccc2)cc1	-9.48% (inactive)	
CC[N+]1(C)CCCC(OC(=O)C(O)(c2ccccc2)c2ccccc2)C1 (stereo not drawn)		8.49 µM (active) and 10.4 µM (active)
CN(C)c1ccc(CNC(=O)CN2C(=O)COc3ccc(S(=O)(=O)N4CCCC4)cc32)cc1	12.7% (inactive)	
O=C(c1cccnc1)N1CCN(S(=O)(=O)c2cccs2)CC1	9.61% (inactive)	
Cc1nonc1C(=O)N/N=C/c1ccc(O)cc1		0.262 µM (active)
CC(=O)Nc1cccc(NC(=O)CSc2nccn2Cc2ccc(F)cc2)c1	0% (inactive)	
O=S(=O)(NCc1cccnc1)c1ccc(Cl)nc1	69.2% (inactive)	
Cc1cc(C)cc(Oc2c(C(F)(F)F)oc3cc(OCC(=O)O)ccc3c2=O)c1	38.5% (inactive)	
CCN(CC)CCOC(=O)c1cc2cc(COC)ccc2o1	127% (inactive)	
O=S(=O)(/C=C/c1ccccc1)N1CCNCC1	-0.204% (inactive)	
COc1ccc(C(=O)CCC(=O)Nc2ccc(Cl)cc2)cc1	37.7% (inactive)	
COCCNC(=S)N(CCc1c(C)[nH]c2ccc(C)cc12)Cc1cccnc1		1.65 µM (active)
O=C(NCCS(=O)(=O)N1CCN(c2ccccc2)CC1)c1ccco1	10.3% (inactive)	

Structure (SMILES)	activity change, negative = inhibition	Potency
Cc1nc2ccc(C(=O)N3CCN(c4ccccc4)CC3)cc2s1	-6.37% (inactive)	
CN(CC(=O)Nc1ccccc1Cl)C(=O)c1ccccc1SCC(=O)N1CCCC1	-6.58% (inactive)	
Cn1cnnc1SCc1nnc(-c2ccccc2Br)o1	22.1% (inactive)	
CCOC(=O)Nc1ccc2c(c1)N(C(=O)CCCl)c1ccccc1[S@]2=O	-14.6% (inactive)	
Cc1ccc(S(=O)(=O)c2nc(-c3cccs3)oc2NCc2cccnc2)cc1		11.7 µM (active)
COc1ccc(C2=NS(=O)(=O)N(C)C(C(=O)N(C)Cc3ccccc3)=C2)cc1	-24.5% (inactive)	
CCOc1ccc2nc(Cl)c(C3CC(c4ccccc4)=NN3C(=O)c3cccs3)cc2c1 (stereo not drawn)		8.28 µM (active)
Cc1cc(C)c(S(=O)(=O)Nc2c(C)n(C)n(-c3ccccc3)c2=O)cc1[N+](=O)[O-]	-2.69% (inactive)	
CCOc1ccccc1NS(=O)(=O)c1cc2c3c(c1)C(C)C(=O)N3CCC2 (stereo not drawn)	35.1% (inactive)	
CN1CCN(CC(=O)Nc2cccc([N+](=O)[O-])c2)CC1	-26% (inactive)	
O=C1CCC([N+](=O)[O-])C(c2ccccc2Br)N1 (stereo not drawn)	-26.5% (inactive)	
Cc1cc(C)n2nc(C(=O)OC(C)C(=O)c3cc(C)c(C)cc3C)nc2n1 (stereo not drawn)	46.2% (inactive)	
COc1ccc(C(CNC(=O)c2ccc(S(=O)(=O)Nc3ccccc3F)cc2)N(C)C)cc1 (stereo not drawn)	-20% (inactive)	
CCOc1ccc(NC(=O)Nc2ccc(N(C)C(C)=O)cc2)cc1		16.5 µM (active)
O=C(Nn1cnnc1)c1cc(Cl)ccc1Cl	2.88% (inactive)	
CCCn1nnnc1NCc1ccc(CC)cc1	-6.67% (inactive)	
COc1ccc(C2SCCN2S(=O)(=O)c2ccccc2)cc1OC (stereo not drawn)	31.4% (inactive)	
Cc1nc2ccccc2cc1C(=O)N/N=C/c1ccc([N+](=O)[O-])cc1	14.4% (inactive)	
COc1ccc(CCNC(=S)N2CCN(S(=O)(=O)c3ccc(F)cc3)CC2)cc1		2.94 µM (active)
CC(NCC(=O)Nc1cc(Cl)cc(Cl)c1)c1ccccc1 (stereo not drawn)	-15.4% (inactive)	
O=C(Nc1ccc(N2CCCCC2)cc1)c1cc(S(=O)(=O)N2CCOCC2)ccc1F	-9.34% (inactive)	
COc1ccc(NC(=O)CN(C)C(=O)c2ccc(NC3CC3)c([N+](=O)[O-])c2)cc1	-25.4% (inactive)	
COc1ccccc1NC(=O)CSc1nc2sc3c(c2c(=O)n1-c1ccccc1)CCN(C)C3		1.65 µM (active)
